{
  "source": "PubChem BioAssay",
  "note": "Values joined by “and” are separate entries in the source; they are usually repeats but may differ in a detail not shown here. Identical values can stand only once.",
  "data": [
    {"assay": "JC-1 mitochondrial signal, unstimulated HepG2 cells – cell-based, JC-1 fluorescence, 24 h, 100 nL compound, profiling panel (AID 1167); also: test concentration not given here", "conditions": "HepG2 mitochondrial potential, higher = more signal", "values": [
      {"smiles": "C=CCN(C(=O)C(c1cccs1)N(C(=O)/C=C\\C(=O)O)c1ccc(CCO)cc1)C(C)(C)C", "note": "(stereo not drawn)", "z-score": "-0.178 and -0.341"},
      {"smiles": "C=C[C@@H](OC)[C@H](O)c1ccc(OCCO)cc1", "z-score": "-0.244 and 0.904"},
      {"smiles": "C=CCN(C(=O)C(c1cccs1)N(CCOCCO)C(=O)/C=C\\C(=O)O)c1ccc(OC)cc1", "note": "(stereo not drawn)", "z-score": "0.506 and 1.39"},
      {"smiles": "C=C[C@@H](C)[C@H](O)c1ccc(O)c2ccccc12", "z-score": "-1.66 and -1.91"},
      {"smiles": "C[C@@H]1CN2[C@@H](CC[C@@H](C)[C@@H]2c2ccc(Br)cc2)C(=O)O1", "z-score": "0.446 and 0.56"},
      {"smiles": "C=CCN(C(=O)C1N(c2ccc(CCO)cc2)C(=O)C2C(C(=O)O)C3C=CC21O3)c1ccc(OC)cc1", "note": "(stereo not drawn)", "z-score": "-0.19 and -0.0346"},
      {"smiles": "C=C[C@H](C)[C@@H](O)c1ccc(OCCO)cc1", "z-score": "-0.368 and 0.814"},
      {"smiles": "C=CCN(C(=O)C(c1cccs1)N(CCOCCO)C(=O)/C=C\\C(=O)O)C(C)(C)C", "note": "(stereo not drawn)", "z-score": "1.07 and 0.991"},
      {"smiles": "COC(=O)C1=C(C)N(Cc2ccccc2)[C@]23O[C@](C(=O)OC)(C(=O)N2[C@@H]1c1ccccc1)[C@@H](c1ccccc1)[C@@H]3C(=O)c1ccccc1", "z-score": "2.68 and 2.31"},
      {"smiles": "C=CCN(CCCC)C(=O)C1N(C(C)(C)CO)C(=O)C2C(C(=O)O)C3C=CC21O3", "note": "(stereo not drawn)", "z-score": "-0.553 and -0.548"},
      {"smiles": "Cc1ccc(S(=O)(=O)N[C@H]2COC(=O)[C@@H](C)COC(=O)[C@H](C)NC(=O)CC=C[C@H]2C)cc1", "z-score": 0.125},
      {"smiles": "Cc1ccc(S(=O)(=O)OC[C@@H]2CN3[C@@H](CC[C@@H](C)[C@@H]3c3ccc(Br)cc3)C(=O)O2)cc1", "z-score": "-0.735 and 0.438"},
      {"smiles": "COC(=O)C1=C(C)N(Cc2ccccc2)C2=C(C(=O)c3ccccc3)[C@H](c3ccccc3)[C@@](O)(C(=O)OC)C(=O)N2[C@@H]1c1ccccc1", "z-score": "1.33 and 2.03"}
    ]}
  ]
}
